Compound activity as filed in PubChem BioAssay.
Most compounds without a hit are left out; they make up all but 3.2% or so of the library.
p47phox inh = p47phox (human) inhibition; p47phox/p22phox peptide binding, fluorescence polarization, 2 h; inhibition, % at 24.7 µM; hit rate 0.53% among 220,000; AID 1274;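 active = inhibition above about 30%, limit read from the data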;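 note: 0% = p47phox with labelled peptide and 100% = labelled peptide alone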
Target sequence (P14598 whole entry, looked up): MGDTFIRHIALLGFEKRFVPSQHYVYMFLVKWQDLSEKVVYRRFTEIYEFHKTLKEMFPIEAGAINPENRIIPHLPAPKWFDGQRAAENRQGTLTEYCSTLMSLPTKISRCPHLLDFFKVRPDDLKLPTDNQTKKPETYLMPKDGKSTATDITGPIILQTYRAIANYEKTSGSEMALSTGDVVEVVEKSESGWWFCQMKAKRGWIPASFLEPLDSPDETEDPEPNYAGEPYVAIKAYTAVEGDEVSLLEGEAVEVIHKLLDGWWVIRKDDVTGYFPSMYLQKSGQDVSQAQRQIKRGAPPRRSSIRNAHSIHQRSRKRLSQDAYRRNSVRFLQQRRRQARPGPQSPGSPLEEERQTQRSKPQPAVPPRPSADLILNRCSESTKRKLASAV
Mcl-1 Bim block = inhibitors of Bim-Mcl-1 interaction, human; Q07820; Bead-based flow cytometry, Bim peptide-Mcl-1 binding; inhibition, % at 10 µM; hit rate 0.1% among 190,000; AID 1009; in the data active = inhibition above about 40%;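 note: 0% = no compound tracer wells and 100% = peptide blocker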
Mcl1-Bid inh = Mcl-1/Bid interaction inhibition; inhibition, % at 21.7 µM; hit rate 0.97% among 220,000; Q07820; TR-FRET Mcl-1/Bid-Dy647 peptide binding, 1536-well;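 active = compounds that cut the binding signal by more than half at the single screening dose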;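 note: His-tagged Mcl-1 with europium anti-His antibody binding Bid BH3 peptide; 0% = Mcl-1 plus peptide wells and 100% = peptide-only wells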
14-3-3 Bad PPI = disrupts binding of bovine 14-3-3 zeta to phospho-Bad peptide. hit rate 0.71% among 220,000. AID 781. TR-FRET 14-3-3zeta/Dy647-pBad peptide displacement, 1 h. inhibition, % at 21.7 µM. P63103;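 active = inhibition above about 70%, limit read from the data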;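 note: 0% = full 14-3-3 plus peptide FRET controls and 100% = background without 14-3-3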
Target sequence (P63103 whole entry, looked up): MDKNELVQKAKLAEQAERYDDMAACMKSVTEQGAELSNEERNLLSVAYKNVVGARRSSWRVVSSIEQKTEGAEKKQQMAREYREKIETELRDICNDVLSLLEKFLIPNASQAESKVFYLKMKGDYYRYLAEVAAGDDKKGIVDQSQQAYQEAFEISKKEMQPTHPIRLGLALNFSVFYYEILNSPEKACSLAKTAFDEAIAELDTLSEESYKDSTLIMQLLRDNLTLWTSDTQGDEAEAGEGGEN
Mcl1 Noxa PPI = disrupts binding of human Mcl-1 to Noxa peptide | Q07820 | TR-FRET Mcl-1/Noxa peptide binding, 2 h | inhibition, % at 21.7 µM | hit rate 1.5% among 220,000;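 active = compounds that cut the protein-peptide binding signal by more than 50% relative to plate controls in a single-dose test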;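 note: His-tagged Mcl-1 with rhodamine Noxa BH3 peptide and terbium anti-His antibody; 0% = Mcl-1 plus Noxa peptide wells and 100% = peptide-only wells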
Numbers without * were called inactive; nt = not tested or not shown; [ ] = remark or other dose.

SMILES	p47phox inh	Mcl-1 Bim block	Mcl1-Bid inh	14-3-3 Bad PPI	Mcl1 Noxa PPI
CCn1c(SC(C)C(=O)O)nc2sc3c(c2c1=O)CCC3 (centres undefined)	5.8	-1.0	-58.0	45.6	67.4*
O=C1CN=C(Nc2ccccc2)N1Cc1cccs1	-16.7	0.0	5.9	71.7*	12.7
O=C(Nc1nc2ccc(F)cc2s1)c1cccs1	-10.7	-2.0	-2.0	-9.8	2.4
COc1ccc(NC(=O)C2C3CC/C=C\CCC32)cc1 (centres undefined)	-15.1	nt	-4.3	-4.0	2.9
Cc1ccc(C(=O)N2CCCC2)cc1Br	92.2*	-4.0	-22.8	nt	19.9
COCCNC(=O)C(OC(=O)c1nsc(Cl)c1Cl)C(C)C (centres undefined)	1.5	0.0	-29.0	-0.3	1.1
CCCNC(=O)C1CCN(c2cc(-c3ccccc3)nc3ncnn23)CC1	-3.9	0.0	-3.8	-0.6	69.5*
COc1cc(C=O)cc(OC)c1OS(=O)(=O)c1ccc(NC(C)=O)cc1	4.5	0.0	20.6	5.2	51.7*
CC1=[N+](C)c2c(ccc3cccnc23)C1(C)C	-96.2	-4.0	-50.2	-3.4	34.9
O=c1nc(/C=C/c2cccn2-c2ccc([N+](=O)[O-])cc2)cc(C(F)(F)F)[nH]1	-4.8	0.0	-62.7	11.6	56.7*
C=CCN1C(=O)/C(=C/c2ccc(O)cc2)S/C1=N/c1nccs1	-72.6	-1.0	-59.6	-2.5	14.1
O=S(=O)(N/N=C\c1ccc(-c2ccccc2Cl)o1)c1ccccc1	-24.8	0.0	-5.7	0.7	15.7
O=S(=O)(Nc1nc(-c2sccc2Cl)cs1)c1cc(Cl)ccc1Cl	-79.8	0.0	41.6	87.5*	36.2
CCn1ncc(Br)c1C(=O)Nc1ccccc1OC	1.6	-1.0	-6.8	-8.5	-6.1
Cc1ccc(C)c(-n2c(-c3cccnc3)n[nH]c2=S)c1	0.8	-5.0	-44.5	-9.9	17.8
O=C(CNC(=S)N(CCCN1CCOCC1)Cc1cccs1)NC1CCCC1	34.6*	-1.0	-36.3	-9.1	2.8
COC(=O)c1ccc(-c2nc3cc(Cl)c(N)cc3s2)cc1	0.8	0.0	90.8*	3.3	0.3
CC(C(=O)NCCCc1ccccc1)c1ccc([N+](=O)[O-])cc1 (centres undefined)	-7.5	1.0	-32.8	1.4	15.0
O/N=C1/CCCSc2ccccc21	-11.7	-2.0	2.2	-0.1	86.1*
c1ccc(-c2nnc(CN3CCN(c4ccccc4)CC3)o2)cc1	0.7	0.0	-42.2	-5.8	10.1
Cc1ccc2nc(N3CC(=O)Nc4ccccc43)nc(-c3ccccc3)c2c1	-12.9	15.0	96.8*	0.7	10.0
COc1ccccc1NS(=O)(=O)c1ccc(C(=O)OCC(=O)NCc2ccco2)cc1	1.9	0.0	-22.7	-0.3	54.9*
CCOC(=O)C1CCN(C(=O)Nc2ccc(OCc3ccccc3)cc2)CC1	43.5*	nt	-12.9	-0.3	6.5
CCN=c1scc(C)n1/N=C/c1ccc(O)c(O)c1O	-6.3	7.0	-28.3	-0.6	60.2*
O=C(NCC(c1cccs1)N1CCOCC1)c1ccco1 (centres undefined)	-12.7	3.0	2.6	-4.7	-6.5
SMILES	p47phox inh	Mcl-1 Bim block	Mcl1-Bid inh	14-3-3 Bad PPI	Mcl1 Noxa PPI
COC(=O)CN1C(=S)N(c2ccc(OC)cc2)C(=O)/C1=C/c1ccc(OC)cc1	-10.4	0.0	-19.5	-7.9	7.8
C=CCn1c(SCC(=O)Nc2sccc2C(N)=O)nc2sc(C)c(C)c2c1=O	-0.5	-3.0	52.3*	16.8	3.1
Nc1nnc(SCC(=O)N2CCN(c3ccccc3)CC2)n1-c1ccccc1	-10.8	0.0	97.3*	52.0	40.6
CCCn1c(=O)[nH]c(=O)c2c1nc(-c1ccc3c(c1)OCCO3)n2CCN1CCOCC1	-7.5	-2.0	26.7	72.4*	15.1
O=c1cc(O)c2sc(Nc3ccc(Cl)c(F)c3)nc2[nH]1	-56.1	nt	-179.9	1.1	51.0*
COC(=O)C(Cc1csc2ccc(Cl)cc12)NC(=O)c1ccc(Cl)cc1 (centres undefined)	-15.0	nt	81.7*	29.2	45.0
COC(=O)c1ccc(OCCCCN2CC(C)OC(C)C2)cc1 (centres undefined)	5.2	-1.0	52.5*	25.6	32.0
O=C(NN1C(=O)C2C(C1=O)C1C=CC2C12CC2)c1ccc(Cl)cc1 (centres undefined)	0.5	nt	99.6*	15.6	32.4
O=c1c2cc(Cl)ccc2nc(-c2ccccc2Cl)n1O	-14.4	3.0	88.4*	9.8	1.8
COc1ccc(C(c2nnnn2Cc2cccs2)N2CCN(c3ccccc3F)CC2)cc1OC (centres undefined)	-11.2	-1.0	12.2	82.6*	14.9
O=C1c2ccc(-c3ccc4c(c3)C(=O)N(CCO)C4=O)cc2C(=O)N1CCO	-0.7	nt	-26.7	1.4	-6.9
CCOc1cccc(OCCOCCN(C)Cc2ccccc2)c1	-3.7	5.0	-23.4	-8.1	-5.9
CC(=O)c1cccc(NC(=O)c2nc(-c3ccccc3)oc2C)c1	-22.5	0.0	-4.0	-18.4	8.9
COc1ccc(/C=C/C(=O)OCC(=O)Nc2ccc(N3CCOCC3)cc2)cc1	10.7	0.0	-1.1	10.8	-2.5
COCCN=c1scc(-c2cccs2)n1/N=C/c1ccc(O)c(O)c1O	8.1	4.0	-64.9	4.8	89.3*
CCN(CC)c1ccc(NC(=O)CN2CCN(c3ccc(F)cc3)CC2)cc1	0.6	0.0	-19.7	3.4	46.7
CCCn1nnnc1NC(=O)COc1ccc(CC)cc1	-8.4	-4.0	-3.6	-10.6	15.8
N#C/C(=C\c1ccc([N+](=O)[O-])o1)C(=O)Nc1ccc(F)cc1	-20.9	1.0	-51.2	2.3	64.7*
CCOC(=O)N1CCC(N2CCN(S(=O)(=O)c3ccc(NC(C)=O)cc3)CC2)CC1	-6.6	0.0	19.2	23.8	14.1
CCC(CO)NCc1ccccc1OC(C)C (centres undefined)	-7.0	0.0	-3.4	-2.4	15.5
CCN(CC)c1ccc(/C=N/NC(=O)Cc2nnc(NC(=O)Nc3ccccc3)s2)cc1	-190.7	-12.0	-67.4	3.3	72.5*
CN(C)C(=O)c1sccc1Oc1ccc(F)cc1[N+](=O)[O-]	-10.3	-1.0	-3.9	-0.9	5.2
Clc1ccc(Cc2ccc(Cl)nn2)c(Cl)c1	-9.4	0.0	1.3	6.7	-10.4
CCC(C)NCCOc1ccc(C(C)(C)c2ccccc2)cc1 (centres undefined)	-0.2	-3.0	26.0	3.9	32.1
CSc1nc2ccc3nc(NC(=O)c4cccs4)sc3c2s1	-19.6	-15.0	65.9*	72.5*[fluorescence artefact?]	30.3
CN(C)c1ccc(NC(=O)Cn2ncn3c(cc4ccccc43)c2=O)cc1	-8.8	0.0	-49.2	-1.2	75.9*
Cc1cc(/C=C2\SC(N)=NC2=O)c(C)n1-c1ccc(F)cc1	-114.6	-3.0	-34.8	-12.8	3.6
